High-throughput results as filed in PubChem.
Rab9 prom act – Rab9 promoter activation | 320,000 tested, 2.8% active | Huh7 Rab9 promoter-luciferase reporter, luminescence, 24 h | AID 485297 | Potency, µM (titrated, usually from 9.22 µM), for the others: top-dose activation, negative = inhibition, usual class: activators; also: % of control where 0% means no effect; nearly all actives have a fitted effect of over 60% in size
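Measured in stably transfected Huh7 cells bearing a Rab9 promoter–luciferase construct: 24 h compound treatment at 37 °C, followed by luminescence detection.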
FLuc counter – firefly luciferase modulation, counter-screen for miR-21 project. Potency, µM (top dose mostly 57.5 µM), for the others: at the top dose activity change, negative = inhibition, actives largely listed as inhibitors. 360,000 tested, 6.9% active. P08659. purified FLuc, Km substrates, luminescence inhibition. AID 588342;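 also: plate controls were vehicle for no effect and reference inhibitor for full effect; nearly all actives have a fitted effect of over 55% in size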
Target sequence (P08659 whole entry, looked up): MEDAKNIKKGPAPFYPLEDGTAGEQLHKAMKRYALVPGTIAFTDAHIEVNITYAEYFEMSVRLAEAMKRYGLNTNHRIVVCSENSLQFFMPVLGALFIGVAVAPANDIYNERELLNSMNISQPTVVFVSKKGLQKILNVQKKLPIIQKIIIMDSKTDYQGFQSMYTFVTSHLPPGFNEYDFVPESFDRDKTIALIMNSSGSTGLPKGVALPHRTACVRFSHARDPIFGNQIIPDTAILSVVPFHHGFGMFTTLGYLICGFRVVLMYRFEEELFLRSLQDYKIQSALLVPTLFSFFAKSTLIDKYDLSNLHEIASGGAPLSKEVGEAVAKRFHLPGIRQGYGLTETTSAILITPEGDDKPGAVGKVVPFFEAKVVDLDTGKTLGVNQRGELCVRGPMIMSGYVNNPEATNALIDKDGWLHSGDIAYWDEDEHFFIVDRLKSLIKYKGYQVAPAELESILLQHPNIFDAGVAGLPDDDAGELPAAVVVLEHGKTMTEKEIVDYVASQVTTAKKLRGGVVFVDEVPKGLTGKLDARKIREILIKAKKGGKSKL
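Purified P. pyralis luciferase (10nM final) with 10uM D-luciferin and 10uM ATP (Km levels) in 50mM Tris acetate pH 7.5, 10mM Mg acetate, 0.01% Tween-20, 0.05% BSA; qHTS 6-point titration, ~60 µM downward; luminescence read.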
NPC1 promoter act – NPC1 promoter activation | Huh7 NPC1 promoter luciferase reporter, 24 h | Potency, µM (series often up to 9.22 µM), without a hit: at the top dose activation, usual class: activators | 320,000 tested, 2.4% active | AID 485313; also: % of control where 0% means no effect; nearly all actives have a fitted effect of over 60% in size
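Readout is luciferase luminescence, reflecting NPC1 promoter activation in stably transfected Huh7 cells after 24 h compound exposure at 37 °C in reduced-serum medium with 10% FBS.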
ELG1 genotox – inducers of genotoxicity in HEK293T ELG1-luciferase cells; AID 504466; Potency, µM (top dose mostly 46 µM), inactives show at the top dose activity change, positive = activation, hits mostly activators; HEK293T ELG1-luciferase reporter, luminescence, 16 h; 330,000 tested, 1.3% active; also: % of control where 0% means no effect; nearly all actives have a fitted effect of over 60% in size
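Quantitative HTS format in 1536-well plates. HEK293T ELG1-luciferase reporter cells receive test compound and are incubated 16 hr at 37 °C, 5% CO2; ONE-Glo added, 30 min room temperature, then luminescence read.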
SMN2 splice up – increases expression of the SMN2 splice variant; HEK293 SMN2-luciferase splicing reporter, luminescence, 30-36 h; 210,000 tested, 2.8% active; Potency, µM (doses to about 46.1 µM), inactives show at the top dose activity change, positive = activation, usual class: activators; also: % of control where 0% means no effect; nearly all actives have a fitted effect of over 55% in size
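HEK293 cells carry an SMN2 […]–luciferase reporter in which exon 7 inclusion puts luciferase in frame. Cells were plated 10-12 h before compound addition, then incubated 30-36 h at 37C. ONE-Glo luminescence was read; sodium butyrate at 4.5 mM final served as control.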
Numbers without * were called inactive; u = inconclusive; x = not tested or not shown. Most compounds without a hit are left out; they make up all but 7.5% or so of the library. Calls follow the shape of the dose curve; as a rule, active = well fitted curve in the direction sought with a large enough effect; inconclusive = small, poorly fitted or top-dose-only effect, or another doubt; inactive = no such curve, though single readings can be large; an effect the other way counts as inactive or inconclusive. Potency is read from the fitted curve at half-maximal effect.

SMILES | Rab9 prom act | FLuc counter | NPC1 promoter act | ELG1 genotox | SMN2 splice up
O=C(NCCc1ccc(Cl)cc1)c1ccc2nc[nH]c2c1 | 22% | u | 17% | 2% | 26%
COc1cccc(CS(=O)(=O)c2ccccc2)c1 | x | x | x | x | 14%
CCOc1ccc(-c2nnc(-c3ccncc3)o2)cc1 | 1.6µM* | 9.5µM* | 1.8µM* | 20% | u
Cc1ccccc1-c1nnn(CC(=O)N2CCN(C(=O)c3ccco3)CC2)n1 | -1% | 0% | -1% | -7% | x
O=C1c2sc3nc4n(c(=O)c3c2CCC1Br)CCCCC4 (stereo not given) | u | 19µM* | 29% | u | -4%
Cc1cc(C(=O)Nc2sc3c(c2C#N)CCC(C)C3)no1 (stereo not given) | 2µM* | 2.7µM* | 1.8µM* | 2.1µM* | 14µM*
O=C(O)c1cccc(NC(=S)N/N=C/c2ccccc2OCc2ccc(Br)cc2)c1 | 18% | 24µM* | 27% | 16% | u
CC(C)(C)OC(=O)N1CCC(CNC(=O)c2ccc(F)cc2)CC1 | -8% | -3% | -1% | -5% | x
O=C1CCCC1C(=O)Nc1ccc2ccccc2c1 (stereo not given) | 15% | 17µM* | 16% | 11% | x
O=C(/C=C/c1cccs1)N1CCCC1 | 26% | -4% | 0% | 6% | x
CC1CCCCN1c1cc2c(cc1F)c(=O)c(S(=O)(=O)c1ccccc1)cn2Cc1ccccc1 (stereo not given) | x | -4% | x | x | x
O=C(NCCSc1ccccc1)c1ccc(Br)cc1 | 0.56µM* | 1.3µM* | 0.79µM* | 3.3µM* | 6.3µM*
Nc1ccccc1C#Cc1ccccc1 | 26% | 6.7µM* | u | u | 32%
Cc1c(N=Nc2ccc(O)cc2)c(=O)n(-c2ccccc2)n1C | 6% | -12% | 11% | 8% | 16%
CCOC(=O)C1CCCN(C(=O)CC(C)c2ccccc2)C1 (stereo not given) | 2µM* | u | 2.8µM* | u | u
Clc1ccc(-c2nnc(SCc3ccon3)o2)c(Cl)c1 | 0.5µM* | 1.2µM* | 0.35µM* | 1.2µM* | 2.8µM*
Cc1nc2nc(-c3ccc(Cl)cc3)[nH]n2c(=O)c1C | 2.2µM* | 6µM* | 2.5µM* | u | u
COc1ccc(S(=O)(=O)N(CC(=O)Nc2ccc(F)c(Cl)c2)c2ccc(C)cc2)cc1OC | x | -3% | x | x | x
Cc1ccc(Nc2nc(-c3cccnc3)cs2)cc1C | u | 0.85µM* | u | 2.3µM* | x
Cc1ccc2c(c1)COc1c3ccc(C(=O)O)cc3nn1-2 | u | 1.3µM* | -22% | -1% | x
Cc1c(-c2nc(-c3ccc(C(C)(C)C)cc3)no2)n(C)oc1=O | u | 11µM* | u | u | x
O=C(CSc1nc2ccccc2[nH]1)Nc1ccc(N2CCOCC2)cc1 | 0% | u | 2% | -3% | x
O=C(C1CCN(S(=O)(=O)c2ccccc2)CC1)N1CCC1 | -1% | -3% | -1% | 3% | x
O=C(NCc1ccccc1CN1CCCC1)c1cccc(S(=O)(=O)N2CCOCC2)c1 | 0% | 6% | -2% | -4% | x
CC(=O)Oc1ccc(C(=O)Nc2ccccc2NC(=O)c2ccc(OC(C)=O)cc2)cc1 | -6% | -1% | 1% | -3% | x
SMILES | Rab9 prom act | FLuc counter | NPC1 promoter act | ELG1 genotox | SMN2 splice up
O=C(NCc1ccc(C(=O)O)cc1)OCc1ccccc1 | -2% | u | -5% | 5% | x
O=C(N/N=C/c1ccc(F)cc1)c1ccc(Br)cc1 | 27% | 9.5µM* | 23% | 14% | 7%
Cc1cc(=O)n2[nH]c(N)c(N=Nc3ccccc3)c2n1 | 2% | u | -2% | -6% | 18%
COc1ccc(C(=O)Nc2ccc(N3CCN(C)CC3)cc2)cc1 | u | 19µM* | u | u | x
COc1cccc(C(=O)N/N=C/C(Br)=C/c2ccccc2)c1 | 13% | 11µM* | 1% | 18% | 23%
CN(C)S(=O)(=O)c1ccc(C(=O)Nc2ccc3ncccc3c2)cc1 | 22% | 15µM* | 22% | u | x
N#Cc1c(NC(=S)NC(=O)c2ccccc2)sc2c1CCCC2 | u | u | 25% | 11% | 16%
O=C(COc1ccccc1Br)Nc1ccc2c(c1)OCCCO2 | 1.4µM* | 2.1µM* | 1.3µM* | u | x
